# From the supplement of paper PMC3334620
# Whole data set: some 33,000 sequences, median “E-score (-0.5 to 0.5)” near -0.0034, cut for the highest 2% near 0.25. Many of the other results were omitted from the sample, so the highest values are more common in it than they were.
# Molecular target: T1, Yap3 (UniProt P38749)
# T1 sequence: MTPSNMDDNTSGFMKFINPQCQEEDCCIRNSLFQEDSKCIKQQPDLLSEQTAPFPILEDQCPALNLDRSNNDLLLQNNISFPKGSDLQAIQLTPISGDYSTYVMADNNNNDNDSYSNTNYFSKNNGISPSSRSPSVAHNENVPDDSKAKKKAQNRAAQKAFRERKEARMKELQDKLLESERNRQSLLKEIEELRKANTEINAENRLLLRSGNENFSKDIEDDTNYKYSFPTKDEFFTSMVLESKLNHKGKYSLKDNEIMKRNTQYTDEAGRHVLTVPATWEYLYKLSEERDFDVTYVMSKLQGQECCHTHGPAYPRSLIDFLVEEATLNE
# Assay: PBM E-score (8-mer binding enrichment) (E-score (-0.5 to 0.5)); higher = stronger / more preferred TF binding
# Conditions: protein concentration: 100 nM; construct: GST-full length
# Procedure, shortened: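 Yeast transcription factors carrying a GST tag, as full-length proteins or DNA-binding domains, were produced by PURExpress in vitro transcription/translation. About 100-200 nM protein was applied to universal all-10-mer Agilent arrays, double-stranded by primer extension on fresh or once-stripped slides. Bound protein was detected with fluorescent anti-GST, and scans were normalised with masliner. The Universal PBM Analysis Suite gave each ungapped eight-base word, pooled with its reverse complement, an E-score, a modified Wilcoxon-Mann-Whitney statistic.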
row,Sequence,PBM E-score
1,AATTATCA,0.288
2,GTTAGTAA,0.217
3,AACTAATT,0.149
4,CATTATCG,0.129
5,TAATCAAA,0.285
6,CAATAACA,0.0825
7,AGACATCC,-0.152
8,GGACATGA,-0.0945
9,GGATCCAA,0.138
10,TATTACGA,0.326
11,CGTTGATC,0.0509
12,CCTCGTAG,-0.00114
13,TGGTAGAA,-0.0125
14,CAATTTCA,0.0657
15,GGAGCGCA,-0.261
16,CAAAATAA,0.296
17,GTATGAGA,0.158
18,GAGGCACA,-0.0567
19,CTTATTGA,0.0574
20,AGAATCGG,-0.0519
21,ACTGACCG,-0.0919
22,CAGGGTCC,-0.29
23,ATAGATTG,0.119
24,GCTGCTCC,-0.307
25,CTCGTCGA,-0.0244

row,Sequence,PBM E-score
1,CAATTATA,0.167
2,GAAGTCGA,0.0787
3,CTATTTAA,0.0559
4,AAGAGCCG,-0.0966
5,ATTTAGTG,0.204
6,CTCGAGAC,0.124
7,TAAAATCA,0.142
8,CCATTACA,0.272
9,GAACTAAA,0.0567
10,CATAAAAA,0.186
11,CAAATCTC,0.0919
12,ACTCTGCC,-0.104
13,CCGCCACC,-0.155
14,ATTAGTGA,0.179
15,TATTAGAA,0.287
16,CCATGAGG,-0.0244
17,AAGAGAGG,-0.163
18,CTGTGACA,0.0329
19,TAGTACTA,0.0913
20,CAAATAAA,0.197
21,AGACGTCA,-0.0966
22,ATTTAACA,0.195
23,CAGAAGCA,0.137
24,CGCGTCGA,0.0342
25,AGTAAAAA,0.208

row,Sequence,PBM E-score
1,ATATCTCA,0.268
2,CGGATTGC,0.0717
3,AAACCCGA,0.261
4,AAATTATA,0.249
5,GTATATAA,0.217
6,GCATCATA,0.193
7,ACTACCTG,0.0736
8,ATTGCAGG,0.073
9,ACAATCCG,0.116
10,CATTACAA,0.28
11,AATAATAT,0.337
12,GAACGCTC,-0.11
13,TCCTAAAA,-0.115
14,CCAAGAAA,-0.00981
15,CGACCGCG,-0.129
16,AAGTAATA,0.158
17,AACATACT,0.012
18,TAGTAAGA,0.227
19,ATTACAGA,0.11
20,ACCAAAAA,0.277
21,GCCCACAA,-0.141
22,TGTAGAAA,0.0253
23,AATATTTC,0.154
24,CAATATTG,0.213
25,ATTGCTCA,-0.00161

row,Sequence,PBM E-score
1,ACCTCTCT,-0.175
2,AATATGAC,0.223
3,TACGGATA,0.0129
4,GCTGTGCA,-0.205
5,CGCATTGA,0.125
6,TAATAACA,0.189
7,GGTTAATA,0.0683
8,ATATATGC,0.224
9,GAACCAAA,-0.0377
10,CAAGCAAA,0.00556
11,CCTGACAG,-0.0186
12,AGATCTAC,0.0426
13,CAGTAATA,0.307
14,ATTTTCGG,0.109
15,CTATATCA,0.264
16,CATATCAG,0.064
17,AATATGTA,0.222
18,AAACGGAT,0.277
19,AGGTTACA,-0.0016
20,GTATAACA,0.133
21,ATCGTAAG,0.137
22,CTACTCTA,0.148
23,ACCATAAT,0.264
24,ATATTACC,0.276
25,AATTGGGC,0.0215

row,Sequence,PBM E-score
1,GTTAGTCA,0.33
2,TCCTCTCA,0.0272
3,CCGCTCGC,-0.178
4,AAGGTAAC,0.121
5,ATTACAAG,0.166
6,ATGAATGC,0.0737
7,GAGAACAC,-0.00708
8,CATAATTA,0.316
9,CGAGAACC,-0.00819
10,GACGGGGA,-0.164
11,GTGAGTAA,0.154
12,CATCTGGC,-0.066
13,AATGTGAT,0.232
14,GCGATGAC,0.0826
15,ACGTAAAA,0.198
16,ACAGCAAG,0.247
17,AATTTCGA,-0.00117
18,ATATTAAT,0.351
19,ACAAATTA,0.242
20,AATGCTCT,-0.0877
21,ACATATTG,0.11
22,GAATTAGA,0.136
23,CTTTATGC,0.109
24,CTATTTTA,0.251
25,CTGACTAC,-0.0607

row,Sequence,PBM E-score
1,TCTAATAA,0.167
2,GGAAAAAA,0.248
3,TGTAATAA,0.242
4,TATAGTAA,0.27
5,TATAGAAA,0.0802
6,CAAATGAA,0.14
7,GAAAAACA,0.094
8,ATGATTTA,0.202
9,ATGGCACC,-0.14
10,GCAACAAA,0.193
11,ACAAGAAA,0.268
12,ACATTGTC,0.261
13,CGATGGAC,-0.0566
14,CCATTTTA,0.222
15,ATATACTA,0.306
16,TTATAAAA,0.256
17,CCGCAAAA,0.076
18,ACATAATC,0.293
19,CGGAAATC,0.12
20,AATAAATT,0.186
21,ATATTTAA,0.339
22,AATCAACA,0.304
23,CCTAATTC,0.036
24,CCGAGCGC,0.00891
25,ACATTGTG,0.0748

row,Sequence,PBM E-score
1,TCAAAGAA,-0.0713
2,AATATCAT,0.277
3,CTTAATAA,0.275
4,ATACATCA,0.207
5,AGCAACTA,0.143
6,CTATACAA,0.189
7,TTATATAA,0.418
8,AAATTAAT,0.229
9,ATAATACA,0.357
10,AACTTGAT,0.15
11,CGTCTGAC,0.066
12,ATAGTAAA,0.238
13,TTACTAAA,0.401
14,TCTATAAA,0.111
15,TGGGGACA,-0.0974
16,AAAGAAAG,0.231
17,ATTGTTAG,0.153
18,ATATTATA,0.186
19,ACAAAAAA,0.234
20,CAAGCTAA,-0.0766
21,CCCAGTTC,-0.0993
22,AATTACGA,0.33
23,CAATATTA,0.226
24,CCCCGCCA,0.0511
25,ATTACGAG,0.228
